From the supplement of paper PMC6555819

Key:
Assay in all cases: PBM binding z-score (relative to random genomic background probes); higher = stronger binding; sequences stand for … in GC…GCGATTGACAGCGTAGAATGAAGG
[1] = system: LXRa:RXRa (NR concentration 270 nM, RXRa partner concentration 90 nM)
Outline: (§1)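 Probes were double-stranded and carried 34-nt variable regions with direct-repeat seeds, single-nucleotide variants, half-site ablations and random human genomic background sequences, printed on custom Agilent 4×180K protein-binding microarrays. Arrays were incubated 1 h with ligand-free nuclear receptor dimers in PBS pH 7.4, 2% milk, 0.02% Triton X-100, 1 mM DTT, 0.2 mg/mL BSA and 0.4 mg/ml salmon testes DNA. Antibodies against each partner (one per run) detected binding, and scanned fluorescence was regression-normalized. Binding z-scores use the random background probes as reference.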

[2] = system: LXRa homodimer (NR concentration 270 nM)
Outline: as §1

[3] = system: LXRb homodimer (NR concentration 270 nM)
Outline: as §1

[4] = system: PPARg:RXRa (NR concentration 180 nM, RXRa partner concentration 90 nM)
Outline: as §1

[5] = system: PPARg:RXRa 270nM:90nM, anti-RXR (NR concentration 270 nM, RXRa partner concentration 90 nM)
Outline: as §1

[6] = system: PPARg:RXRa 30nM:10nM, anti-RXR (NR concentration 30 nM, RXRa partner concentration 10 nM)
Outline: as §1

[7] = system: PPARg:RXRa 90nM:30nM, anti-RXR (NR concentration 90 nM, RXRa partner concentration 30 nM)
Outline: as §1

[8] = system: PPARg:RXRa DBDmut IVT, anti-RXR (DBD mutation: RXRa K156A/R161A, NR concentration 270 nM, RXRa partner concentration 90 nM)
Outline: as §1

[9] = system: PPARg:RXRa IVT, anti-PPARg (NR concentration 270 nM, RXRa partner concentration 90 nM)
Outline: as §1

[10] = system: PPARg DBDmut:RXRa IVT, anti-PPARg (DBD mutation: PPARg1 K132A/R137A, NR concentration 270 nM, RXRa partner concentration 90 nM)
Outline: as §1

[11] = system: PPARg DBDmut IVT, anti-PPARg (DBD mutation: PPARg1 K132A/R137A, NR concentration 270 nM)
Outline: as §1

[12] = system: PPARg homodimer (NR concentration 180 nM)
Outline: as §1

[13] = system: PXR homodimer (NR concentration 270 nM)
Outline: as §1

[14] = system: RARa homodimer (NR concentration 270 nM)
Outline: as §1

[15] = system: RARb:RXRa (NR concentration 270 nM, RXRa partner concentration 90 nM)
Outline: as §1

[16] = system: RARb homodimer (NR concentration 270 nM)
Outline: as §1

[17] = system: PXR:RXRa (NR concentration 270 nM, RXRa partner concentration 90 nM)
Outline: as §1

[18] = system: RARa:RXR (NR concentration 270 nM, RXRa partner concentration 90 nM)
Outline: as §1

Row | Sequence | PBM binding z-score [1] | PBM binding z-score [2] | PBM binding z-score [3] | PBM binding z-score [4] | PBM binding z-score [5] | PBM binding z-score [6] | PBM binding z-score [7] | PBM binding z-score [8] | PBM binding z-score [9] | PBM binding z-score [10] | PBM binding z-score [11] | PBM binding z-score [12] | PBM binding z-score [13] | PBM binding z-score [14] | PBM binding z-score [15] | PBM binding z-score [16] | PBM binding z-score [17] | PBM binding z-score [18]
1 | GATACGGGGTCAAGGCCAGAGTACGCGTATTGAT | 6.02 | 0.0824 | 0.667 | 8.92 | 8.33 | 5.85 | 7.78 | 4.87 | 6.14 | 2.81 | 2.07 | 4.21 | 1.08 | 2.18 | 5.26 | 4.32 | – | –
2 | AATACGGGGTCACTAGGCCAGAGTAGGTACGAAT | 6.53 | 2 | 2.47 | – | 8.44 | 5.78 | 7.95 | 5.43 | 7.02 | 1.49 | 1.57 | 2.6 | 1.06 | 1.34 | 5.12 | 4.41 | 5.78 | 6.3
3 | CGTCAAAGGTCAAAGGTCAGTGAAGAGATGACGG | – | 5.49 | 4.46 | 11.4 | 9.58 | 9.03 | 10.4 | 5.34 | 6.51 | 2.46 | 1.92 | 4.68 | 1.83 | 3.92 | – | 6.09 | 7.37 | 9.15
4 | CGTCAAAGGTCAGCAGGTCAGTGAAAGCGACGTG | 6.48 | 2.22 | 1.28 | 8.46 | 7.84 | 4.46 | 7.02 | 4.94 | 5.73 | 1.7 | 1.47 | 7.06 | 0.608 | 4.86 | – | 5.42 | 5.39 | –
5 | CGTCCAAGGTCATAGAGGTCAGTGAATGCCGAGT | 6.21 | 5.25 | 1.36 | 5.9 | 6.21 | 2.57 | 4.71 | 4.3 | 4.48 | 0.246 | 1.44 | 7.41 | 13.8 | 3.94 | 5.39 | 5.34 | – | –
6 | CAAACAAGGTCACAGAGGTCAAAGTCCGTGCGTA | – | 8.49 | 3.24 | 9.2 | 8.4 | 5.17 | 7.73 | 6.04 | 7.16 | 3.22 | 4.2 | 6.67 | 14.1 | 3.72 | – | 5.85 | – | –
7 | CGTCAAAGTTCAAGGTCACGTAACAGAAAGCAGC | – | 5.71 | 2.05 | 6.83 | 6.7 | 3.83 | 5.84 | 2.03 | 4.54 | 0.668 | 0.649 | 4.73 | 4.18 | 3.09 | – | 5.56 | 6.25 | 5.79
8 | ATCGAAAGGTCAAAGGTGAGTATACCCACCCGAA | – | 4.82 | 4.53 | – | 8.89 | 6.69 | 8.79 | 4.23 | 6.1 | 3.13 | 3.86 | 4.41 | 1.6 | 3.03 | – | 5.31 | – | –
9 | ATCGAAAGGTCAAGGTGAGTATAGAGAAAGGGAA | – | 2.78 | 3.58 | 8.08 | 7.77 | 5.24 | 7.07 | 3.34 | 5.43 | 2.02 | 1.2 | 4.09 | 1.19 | 2.51 | – | 5.32 | 5.13 | 5.85
10 | CTCGAAAGGTCATGCTCAGGTGAGTATACCAAAC | – | 3.89 | 2.44 | 7.63 | 8.05 | 4.38 | 6.89 | 4.16 | 4.89 | 1.38 | 0.849 | 3.71 | 0.752 | 2.27 | – | 5.14 | 5.91 | 6.85
11 | AATACGGGGTCATCGTAGGCCAGAGTACGCACAG | – | 4.62 | 2.94 | 9.53 | 8.49 | 6.12 | 7.88 | 4.48 | 5.98 | 1.67 | 2.1 | 3.3 | 1.94 | 1.73 | 5.09 | 4.48 | – | –
12 | CCTCGGAGGTCAACAGGAGGTCAGAGCTGCCAGA | – | 4.43 | 1.49 | 6.66 | 6.55 | 2.94 | 5.21 | 3.21 | 4.76 | -0.0592 | -0.488 | 5.25 | 1.63 | 1.53 | – | 5.7 | – | –
13 | CAAACAAGGTCACGAAAGGTCAAAGTCGAATGAC | – | 8.69 | 3.83 | 9.38 | 8.37 | 5.8 | 7.95 | 5.71 | 7.11 | 3.1 | 3.53 | 8.44 | 7.51 | 5.3 | – | 6.14 | – | –
14 | CCTTAGGGGTCAAGGTTATAGCACGGGTGGTACG | – | 1.33 | 1.15 | 8.58 | 7.98 | 5.01 | 7.42 | 3.07 | 5.19 | 1.1 | 0.837 | 4.4 | 1.1 | 2.38 | – | 5.11 | 6.23 | –
15 | CGTCAAAGGTCAAGGTCAGTGAAAGAGACTCGAA | – | 3.09 | 3.05 | – | 8.78 | 6.2 | 8.38 | 4.74 | 6.36 | 3.41 | 4.07 | 6.26 | 1.8 | 4.06 | – | 5.34 | 6.26 | 6.98
16 | CAAACGAGGTCAAGGTCAAAGTCGGTTTGTGCCA | – | 4.79 | 2.41 | 9.01 | 7.98 | 5.75 | 7.37 | 6.4 | 7.3 | 3.16 | 1.96 | 4.15 | 4.12 | 2.66 | – | 5.54 | – | –
17 | CCTTAGGGGTCACGAGGTTATAGCACGACGAGCG | – | 1.59 | 0.631 | – | 9.08 | 6.93 | 8.31 | 5.82 | 6.5 | 3.28 | 2.27 | 5.3 | 0.897 | 2.78 | – | 5.21 | – | –
18 | CGTCAAAGGTCAACTAAGGTAACGTAAAGCACGC | – | 3.42 | 4.64 | 9.18 | 8.77 | 6.39 | 8.42 | 5.01 | 5.93 | 1.03 | 0.957 | 4.87 | 1.59 | 3.77 | – | 5.33 | – | 6.58
